# Experimental data published in the supplement of paper PMC8728848.
# This is one part of a sample in which the strongest signals are shown more often than they occur.
# Key:
# Assay in all cases: glycan array binding signal (z-score within array); higher = stronger binding
# Conditions in all cases: glycan notation: IUPAC condensed, linker removed
# [1] = target: Fuc(a1-2)Gal(b1-3)GalNAc(b1-3)Gal
# Outline: (§1)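 Glycan array binding is given as a within-array Z-score, which can be read as non-binding when negative. The arrays, 3228 of them, came from the Consortium for Functional Glycomics database and were retained only where the protein sequence was available. Z-scores were averaged across arrays of the same protein sequence at different concentrations or buffers and across linkers.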
# [2] = target: Fuc(a1-2)Gal(b1-4)[Fuc(a1-3)]GalNAc(b1-3)Gal(b1-4)[Fuc(a1-3)]GlcNAc
# Outline: as §1
# [3] = target: Fuc(a1-3)[GalNAc(b1-4)]Gal(b1-4)GlcNAc
# Outline: as §1
# [4] = target: Gal(b1-3)[GlcNAc(b1-6)]GlcNAc
# Outline: as §1
# [5] = target: Gal(b1-4)GlcNAc(b1-3)Gal(b1-4)[Fuc(a1-3)]GlcNAc(b1-3)Gal(b1-4)[Fuc(a1-3)]GlcNAc
# Outline: as §1
# GalNAc(b1-4)GlcNAc = target: GalNAc(b1-4)GlcNAc
# Outline: as §1
# [6] = target: GlcNAc(a1-3)Gal(b1-4)GlcNAc
# Outline: as §1
# [7] = target: GlcNAc(b1-3)Gal(b1-3)GalNAc
# Outline: as §1
# [8] = target: GlcNAc(b1-4)GlcNAc(b1-4)GlcNAc(b1-4)GlcNAc(b1-4)GlcNAc
# Outline: as §1
# [9] = target: GlcNAc(b1-4)GlcNAc(b1-4)GlcNAc(b1-4)GlcNAc(b1-4)GlcNAc(b1-4)GlcNAc
# Outline: as §1
# [10] = target: Neu5Ac(a2-3)Gal(b1-3)[Neu5Ac(a2-3)Gal(b1-4)]GlcNAc
# Outline: as §1
# Neu5Ac(a2-3)Gal(b1-4)Glc = target: Neu5Ac(a2-3)Gal(b1-4)Glc
# Outline: as §1
# [11] = target: Neu5Ac(a2-3)Gal(b1-4)GlcNAc(b1-3)Gal(b1-4)GlcNAc
# Outline: as §1
# [12] = target: Neu5Ac(a2-3)Gal(b1-4)GlcNAc(b1-3)Gal(b1-4)GlcNAc(b1-3)Gal(b1-4)GlcNAc
# Outline: as §1
# [13] = target: Neu5Ac(a2-8)Neu5Ac(a2-8)Neu5Ac(a2-8)Neu5Ac(a2-3)[GalNAc(b1-4)]Gal(b1-4)Glc
# Outline: as §1
# [14] = target: Neu5Gc(a2-3)Gal(b1-4)GlcNAc
# Outline: as §1
# Fuc(a1-2)Gal(b1-4)Glc = target: Fuc(a1-2)Gal(b1-4)Glc
# Outline: as §1
# [15] = target: Fuc(a1-2)Gal(b1-4)GlcNAc(b1-3)GalNAc
# Outline: as §1
# [16] = target: Fuc(a1-2)Gal(b1-4)GlcNAc(b1-6)GalNAc
# Outline: as §1
# [17] = target: Fuc(a1-2)Gal6S(b1-3)GlcNAc6S
# Outline: as §1
# [18] = target: Fuc(a1-2)[Gal(a1-3)]Gal(b1-4)GlcNAc
# Outline: as §1
# [19] = target: Fuc(a1-2)[Gal(a1-3)]Gal(b1-4)GlcNAc(b1-2)Man(a1-3)[Fuc(a1-2)[Gal(a1-3)]Gal(b1-4)GlcNAc(b1-2)Man(a1-6)]Man(b1-4)GlcNAc(b1-4)[Fuc(a1-6)]GlcNAc
# Outline: as §1
# [20] = target: Fuc(a1-2)[GalNAc(a1-3)]Gal(b1-3)GalNAc(a1-3)[Fuc(a1-2)]Gal(b1-4)GlcNAc
# Outline: as §1
# [21] = target: Fuc(a1-2)[GalNAc(a1-3)]Gal(b1-3)GlcNAc(b1-2)Man(a1-3)[Fuc(a1-2)[GalNAc(a1-3)]Gal(b1-3)GlcNAc(b1-2)Man(a1-6)]Man(b1-4)GlcNAc(b1-4)[Fuc(a1-6)]GlcNAc
# Outline: as §1
# [22] = target: Fuc(a1-2)[GalNAc(a1-3)]Gal(b1-4)GlcNAc(b1-6)GalNAc
# Outline: as §1
# [23] = target: Fuc(a1-2)[GalNAc(a1-3)]Gal(b1-4)[Fuc(a1-3)]GlcNAc
# Outline: as §1
# [24] = target: Fuc(a1-2)[GalNAc(a1-4)]Gal(b1-4)GlcNAc
# Outline: as §1
# [25] = target: Fuc(a1-2)[GalNAc(b1-3)]Gal
# Outline: as §1
# [26] = target: Fuc(a1-3)[Gal(b1-4)]GlcNAc(b1-2)Man(a1-3)[Fuc(a1-3)[Gal(b1-4)]GlcNAc(b1-2)Man(a1-6)]Man(b1-4)GlcNAc(b1-4)[Fuc(a1-6)]GlcNAc
# Outline: as §1
# Gal(a1-3)Gal(b1-3)GlcNAc = target: Gal(a1-3)Gal(b1-3)GlcNAc
# Outline: as §1
# [27] = target: Gal(a1-3)Gal(b1-3)GlcNAc(b1-2)Man(a1-3)[Gal(a1-3)Gal(b1-3)GlcNAc(b1-2)Man(a1-6)]Man(b1-4)GlcNAc(b1-4)GlcNAc
# Outline: as §1
# [28] = target: Gal(a1-3)Gal(b1-3)GlcNAc(b1-6)GalNAc
# Outline: as §1
# [29] = target: Gal(a1-3)Gal(b1-4)GlcNAc(b1-6)GalNAc
# Outline: as §1
# [30] = target: Gal(b1-3)GlcNAc(b1-6)GalNAc
# Outline: as §1
# [31] = target: Gal(b1-3)GlcNAc(b1-6)[Gal(b1-3)]GalNAc
# Outline: as §1
# [32] = target: Gal(b1-3)[Fuc(a1-4)]GlcNAc
# Outline: as §1
# Gal6S(b1-3)GlcNAc6S = target: Gal6S(b1-3)GlcNAc6S
# Outline: as §1
# GalNAc(a1-3)Gal = target: GalNAc(a1-3)Gal
# Outline: as §1
# GalNAc(b1-3)Gal = target: GalNAc(b1-3)Gal
# Outline: as §1
# [33] = target: GalNAc(b1-3)Gal(a1-6)Gal(b1-4)Glc
# Outline: as §1
# GalNAc(b1-3)GlcNAc = target: GalNAc(b1-3)GlcNAc
# Outline: as §1
# [34] = target: GalNAc(b1-4)GlcNAc(b1-2)Man(a1-3)[GalNAc(b1-4)GlcNAc(b1-2)Man(a1-6)]Man(b1-4)GlcNAc(b1-4)GlcNAc
# Outline: as §1
# GalNAc6S(b1-4)GlcNAc = target: GalNAc6S(b1-4)GlcNAc
# Outline: as §1
# [35] = target: GlcNAc(a1-4)Gal(b1-4)GlcNAc(b1-3)Gal(b1-4)GlcNAc
# Outline: as §1
# [36] = target: GlcNAc(b1-2)[GlcNAc(b1-4)]Man(a1-3)[GlcNAc(b1-4)][GlcNAc(b1-2)[GlcNAc(b1-6)]Man(a1-6)]Man(b1-4)GlcNAc(b1-4)[Fuc(a1-6)]GlcNAc
# Outline: as §1
# Kdn(a2-6)Gal(b1-4)GlcNAc = target: Kdn(a2-6)Gal(b1-4)GlcNAc
# Outline: as §1
# [37] = target: Man(a1-2)Man(a1-2)Man(a1-6)[Man(a1-3)]Man
# Outline: as §1
# [38] = target: Man(a1-2)Man(a1-3)[Man(a1-2)Man(a1-6)]Man
# Outline: as §1
# [39] = target: Man(a1-3)[Man(a1-6)]Man(a1-6)[Man(a1-3)]Man
# Outline: as §1
# [40] = target: Man(a1-3)[Man(a1-6)]Man(b1-4)GlcNAc(b1-4)GlcNAc
# Outline: as §1
# [41] = target: Neu5Ac(a2-3)Gal(b1-3)GlcNAc(b1-4)Gal(b1-4)Glc
# Outline: as §1
# [42] = target: Neu5Ac(a2-3)Gal(b1-4)GlcNAc(b1-3)Gal(b1-4)GlcNAc(b1-3)Gal(b1-4)GlcNAc(b1-2)Man(a1-3)[Neu5Ac(a2-3)Gal(b1-4)GlcNAc(b1-3)Gal(b1-4)GlcNAc(b1-3)Gal(b1-4)GlcNAc(b1-2)Man(a1-6)]GalNAc
# Outline: as §1
# [43] = target: Neu5Ac(a2-3)Gal(b1-4)GlcNAc(b1-3)[Neu5Ac(a2-3)Gal(b1-4)GlcNAc(b1-6)]GalNAc
# Outline: as §1
# [44] = target: Neu5Ac(a2-6)Gal(b1-4)GlcNAc(b1-2)Man(a1-6)[Gal(b1-4)GlcNAc(b1-2)Man(a1-3)]Man(b1-4)GlcNAc(b1-4)GlcNAc
# Outline: as §1
# [45] = target: Neu5Ac(a2-8)Neu5Ac(a2-8)Neu5Ac(a2-3)Gal(b1-4)Glc
# Outline: as §1
# [46] = target: Neu5Gc(a2-8)Neu5Gc(a2-3)Gal(b1-4)GlcNAc(b1-3)Gal(b1-4)GlcNAc
# Outline: as §1
binder,measurement,setting,value
chitinase 3-like protein 2 (Homo sapiens) (protein) YKLVCYFTQWSQDRQEPGKFTPENIDPFLCSHLIYSFASIENNKVIIKDKSEVMLYQTINSLKTKNPKLKILLSIGGYLFGSKGFHPMVDSSTSRLEFINSIILFLRNHNFDGLDVSWIYPDQKENTHFTVLIHELAEAFQKDFTKSTKERLLLTAGVSAGRQMIDNSYQVEKLAKDLDFINLLSFDFHGSWEKPLITGHNSPLSKGWQDRGPSSYYNVEYAVGYWIHKGMPSEKVVMGIPTYGHSFTLASAETTVGAPASGPGAAGPITESSGFLAYYEICQFLKGAKITRLQDQQVPYAVKGNQWVGYDDVKSMETKVQFLKNLNLGGAMIWSIDMDDFTGKSCNQGPYPLVQAVKRSLGSL,glycan array binding signal (z-score),[1],-0.164
same,glycan array binding signal (z-score),[2],-0.22
same,glycan array binding signal (z-score),[3],-0.196
same,glycan array binding signal (z-score),[4],-0.209
same,glycan array binding signal (z-score),[5],-0.183
same,glycan array binding signal (z-score),GalNAc(b1-4)GlcNAc,2.63
same,glycan array binding signal (z-score),[6],-0.271
same,glycan array binding signal (z-score),[7],-0.22
same,glycan array binding signal (z-score),[8],7.67
same,glycan array binding signal (z-score),[9],9.06
same,glycan array binding signal (z-score),[10],-0.116
same,glycan array binding signal (z-score),Neu5Ac(a2-3)Gal(b1-4)Glc,-0.233
same,glycan array binding signal (z-score),[11],-0.269
same,glycan array binding signal (z-score),[12],-0.127
same,glycan array binding signal (z-score),[13],1.51
same,glycan array binding signal (z-score),[14],0.093
Cohesin-hDECTIN-1 (Homo sapiens) (protein) LDITSHHHHHHDDLDAVRIKVDTVNAKPGDTVRIPVRFSGIPSKGIANCDFVYSYDPNVLEIIEIEPGDIIVDPNPDKSFDTAVYPDRKIIVFLFAEDSGTGAYAITKDGVFATIVAKVKEGAPNGLSVIKFVEVGGFANNDLVEQKTQFFDGGVNVGDTTEPATPTTPVTTPTTTDDLDAASSSPCPPNWIIYEKSCYLFSMSLNSWDGSKRQCWQLGSNLLKIDSSNELGFIVKQVSSQPDNSFWIGLSRPQTEVPWLWEDGSTFSSNLFQIRTTATQENPSPNCVWIHVSVIYDQLCSVPSYSICEKKFM,glycan array binding signal (z-score),[1],1.86
same,glycan array binding signal (z-score),Fuc(a1-2)Gal(b1-4)Glc,-0.162
same,glycan array binding signal (z-score),[15],-0.382
same,glycan array binding signal (z-score),[16],2.93
same,glycan array binding signal (z-score),[17],0.18
same,glycan array binding signal (z-score),[18],-0.206
same,glycan array binding signal (z-score),[19],-0.435
same,glycan array binding signal (z-score),[20],-0.177
same,glycan array binding signal (z-score),[21],-0.305
same,glycan array binding signal (z-score),[22],6.29
same,glycan array binding signal (z-score),[23],-0.149
same,glycan array binding signal (z-score),[24],4.25
same,glycan array binding signal (z-score),[25],4.83
same,glycan array binding signal (z-score),[26],-0.51
same,glycan array binding signal (z-score),Gal(a1-3)Gal(b1-3)GlcNAc,4.04
same,glycan array binding signal (z-score),[27],0.993
same,glycan array binding signal (z-score),[28],7.58
same,glycan array binding signal (z-score),[29],5.86
same,glycan array binding signal (z-score),[30],6.01
same,glycan array binding signal (z-score),[31],-0.299
same,glycan array binding signal (z-score),[32],-0.306
same,glycan array binding signal (z-score),Gal6S(b1-3)GlcNAc6S,1.2
same,glycan array binding signal (z-score),GalNAc(a1-3)Gal,2.65
same,glycan array binding signal (z-score),GalNAc(b1-3)Gal,5.2
same,glycan array binding signal (z-score),[33],4.68
same,glycan array binding signal (z-score),GalNAc(b1-3)GlcNAc,3.33
same,glycan array binding signal (z-score),[34],0.004
same,glycan array binding signal (z-score),GalNAc6S(b1-4)GlcNAc,4.98
same,glycan array binding signal (z-score),[35],-0.476
same,glycan array binding signal (z-score),[36],-0.586
same,glycan array binding signal (z-score),Kdn(a2-6)Gal(b1-4)GlcNAc,-0.471
same,glycan array binding signal (z-score),[37],-0.33
same,glycan array binding signal (z-score),[38],-0.432
same,glycan array binding signal (z-score),[39],-0.272
same,glycan array binding signal (z-score),[40],-0.44
same,glycan array binding signal (z-score),[41],-0.22
same,glycan array binding signal (z-score),[42],-0.295
same,glycan array binding signal (z-score),[43],-0.163
same,glycan array binding signal (z-score),[44],-0.561
same,glycan array binding signal (z-score),[45],-0.569
same,glycan array binding signal (z-score),[46],-0.091
